# Screening results: PubChem BioAssay, National Center for Advancing Translational Sciences (NCATS)
# Nrf2 ARE act: Nrf2 pathway activation; Potency, µM (highest dose often 46.1 µM), for inactives: at the highest dose activation, hits mostly activators; AREc32 ARE-luciferase reporter (MCF7-derived line), luminescence, 24 h; actives 0.31% (n = 410,000); note: % of control where 0% means no effect; nearly all actives have a fitted effect of over 65% in size
#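 AREc32_Fluc, 1000 cells/well, OPTI-MEM + 5% FBS, o/n 37 deg C 5% CO2; 23 nL cpd by pin tool, 24 hr; Steady-Glo 30 min RT, luminescence.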
# A549 viability: kills or reduces viability of A549 cells in Nrf2 counter-screen | A549 ARE-Fluc cells, CellTiter-Fluor viability, 18-24 h | actives 0.16% (n = 390,000) | Potency, µM (titrated, usually from 46 µM), for the others: at the top dose activity change, negative = cytotoxicity, usual class: inhibitors | AID 504648; note: % is set by controls: 0 for no effect and ±100 for the full control effect
#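 A549 ARE_Fluc cells in 5% FBS OPTI-MEM were exposed to compounds in concentration-response for 18-24 h at 37 deg C. Viability was read by CellTiter-Fluor fluorescence (Ex 405/Em 525) after 30 min, before the luciferase read.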
# Rango dissoc inh: inhibitors of RanGTP-induced Rango-importin beta complex dissociation; AID 540253; Biochemical FRET Rango-importin beta, RanGTP-induced dissociation; actives 0.071% (n = 340,000); Potency, µM (series often up to 46.1 µM), inactives show at the highest dose activity change, negative = inhibition; calls by dose curve; note: % of control where 0% means no effect; nearly all actives have a fitted effect of over 45% in size
#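 Two FRET readings bracket the reaction: one 5 min after compound meets Rango–importin beta, another 45 min after RanGTP-RCC1 (0.6 uM Ran, 0.2 uM RCC1, 2 mM GTP) is added. Only the second defines inhibition.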
# Rango complex inh: prevents formation of the Rango-importin beta complex | Q14974 | Rango CFP/YFP FRET sensor + importin beta, 45 min | Potency, µM (highest dose often 92.2 µM), for the others: at the top dose inhibition of complex formation | actives 0.031% (n = 340,000); calls by dose curve;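 note: 0% = DMSO wells and 100% = buffer wells lacking importin beta; nearly all actives have a fitted effect of over 15% in size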
# Target sequence (Q14974 whole entry, looked up): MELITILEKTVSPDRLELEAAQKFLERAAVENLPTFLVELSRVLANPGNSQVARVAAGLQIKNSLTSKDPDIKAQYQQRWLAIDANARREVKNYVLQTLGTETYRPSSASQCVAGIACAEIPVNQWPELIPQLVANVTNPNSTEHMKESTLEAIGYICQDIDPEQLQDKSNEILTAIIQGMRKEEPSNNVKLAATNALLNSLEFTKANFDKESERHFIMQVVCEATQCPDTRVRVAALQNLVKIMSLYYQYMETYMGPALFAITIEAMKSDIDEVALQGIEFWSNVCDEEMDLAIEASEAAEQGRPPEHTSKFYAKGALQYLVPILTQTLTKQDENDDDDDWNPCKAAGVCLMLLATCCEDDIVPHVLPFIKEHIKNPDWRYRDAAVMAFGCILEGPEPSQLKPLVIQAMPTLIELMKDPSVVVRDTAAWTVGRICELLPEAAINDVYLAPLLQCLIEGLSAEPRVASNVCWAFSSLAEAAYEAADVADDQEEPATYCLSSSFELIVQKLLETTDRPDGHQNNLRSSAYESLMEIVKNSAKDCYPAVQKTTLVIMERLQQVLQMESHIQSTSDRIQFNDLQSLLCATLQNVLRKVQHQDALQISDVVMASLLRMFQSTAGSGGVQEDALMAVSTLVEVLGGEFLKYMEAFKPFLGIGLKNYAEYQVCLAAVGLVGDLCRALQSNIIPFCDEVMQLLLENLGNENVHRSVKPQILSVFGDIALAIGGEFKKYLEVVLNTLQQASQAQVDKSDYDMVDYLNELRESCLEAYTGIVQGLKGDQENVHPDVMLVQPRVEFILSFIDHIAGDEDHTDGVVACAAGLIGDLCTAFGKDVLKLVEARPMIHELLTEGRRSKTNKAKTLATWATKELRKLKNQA
#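 FRET biosensor Rango (snurportin 1 IBB between N-terminal EYFP and C-terminal Cerulean), 50 nM in PBS/1 mM DTT/0.02% Tween-20/0.1% BSA, preincubated 5 min RT with compound; 0.125 microM importin beta added, 45 min RT, CFP/YFP FRET ratio read.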
# Nrf2 block: Nrf2 pathway inhibition; A549 ARE-Fluc reporter, luciferase luminescence, 18-24 h; Potency, µM (highest dose often 46 µM), inactives show top-dose activity change, negative = inhibition, usual class: inhibitors; actives 2.1% (n = 360,000); note: % is set by controls: 0 for no effect and ±100 for the full control effect; nearly all actives have a fitted effect of over 60% in size
#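 Reporter: ARE-Fluc in A549. Exposure: 18-24 h, 37 °C, 5% CO2, 5% FBS OPTI-MEM. Readouts: fluorescent cytotoxicity (CellTiter-Fluor), then luminescent Nrf2 signal after BugLite.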
# Starred values were filed as active, the others as inactive; ? = inconclusive; · = no result shown; [ ] = remark or other dose. Compounds with a hit are over-represented: about 2.3% of the library has one in this group of screens. Unless noted, calls come from the whole dose curve; as a rule, active = well fitted curve in the direction sought with a large enough effect; inconclusive = small, poorly fitted or top-dose-only effect, or another doubt; inactive = no such curve, though single readings can be large; an effect the other way counts as inactive or inconclusive. Potency is the fitted concentration of half-maximal effect.
SMILES,Nrf2 ARE act,A549 viability,Rango dissoc inh,Rango complex inh,Nrf2 block
C=C1C(=O)O[C@@H]2[C@H]1[C@@H](OC(=O)/C(C)=C/C)C/C(C)=C\C(=O)/C=C(\C)[C@@H]2O,?,?,1.2%,-0.4%,20.6µM*
O=C1C(=Cc2ccco2)CCC1=Cc1ccco1,18.5%,?,-29.6%,?,-6.1%
CC(C)Cn1c(SCC(=O)NC(=O)NC2CCCC2)nc2ccccc21,2.7%,?,19.1%,1.9%,18.4µM*
Cc1c(C#N)c2ccccc2n1CCOc1ccccc1F,3.9%,-2.1%,4.8%,0.1%,23.1µM*
Cn1ccc2cc(S(=O)(=O)N3CCCC(C(=O)NCc4ccccc4)C3)ccc21 (centres undefined),3.7%,-3.8%,·,·,·
O=C1/C(=C/c2ccncc2)Cc2ccccc21,7.4%,-2.3%,5.4%,-1.3%,-8.3%
CC(=O)c1ccc(OCCCC(=O)Nc2ccc(C)c(S(=O)(=O)N3CCCCC3)c2)cc1,2.6%,-28.7%,-0.1%,0.8%,18.4µM*
COc1ccc(CCNc2nc(-c3sc(C)nc3C)cs2)cc1OC,-0.1%,?,-11.6%,-0.1%,20.6µM*
CCSC1=NS(=O)(=O)c2ccccc21,·,-4.4%,·,·,-7.0%
CCOCCCN1CC(=O)N2[C@@H](Cc3c([nH]c4ccccc34)C2(C)C)C1=O,-1.8%,4.7%,-15.5%,1.5%,1.3%
CCCCn1c(N)c(N(CCC(C)C)C(=O)COC(=O)c2ccc([N+](=O)[O-])s2)c(=O)[nH]c1=O,16.7%,-17.7%,1.7%,-1.8%,23.1µM*
CC(=O)Nc1ccc(NC(=O)COc2cccc3ccccc23)cc1,0.4%,·,·,·,·
O=C1CCCC2=C1C1(CCCC1)N=C(Nc1nc3cc(Cl)ccc3o1)N2,·,2.4%,·,·,?
O=C1CN=C(Nc2cccc(C(F)(F)F)c2)N1C1CCCC1,-0.7%,-26.6%,5.7%,-1.2%,14.6µM*
Brc1cccc(-c2nc3c4ccccc4ccn3c2Cc2ccsc2)c1,11.2µM*,·,·,·,·
Cc1ccc2nc(-c3ccco3)c(Cc3ccccc3)n2c1,11.2%,·,·,·,·
Cc1ccc(/C=C/C(=O)Nc2cccc(S(=O)(=O)N3CCOCC3)c2)o1,27.2%,2.8%,-3.8%,-3.6%,18.7%
COc1cc(CNCCNC(=O)c2nonc2N)ccc1OCc1ccc(Cl)cc1,7.0%,0.0%,6.9%,-0.7%,3.4%
Cc1cccc(N2CCN(C(=O)C3CCCN(S(=O)(=O)c4ccc(Br)s4)C3)CC2)c1C (centres undefined),-1.3%,-5.8%,·,·,10.3µM*
Cc1ccc(NC(=O)C2CSC3(C)CCC(=O)N23)cc1S(=O)(=O)N1CCOCC1 (centres undefined),-0.9%,2.4%,-19.5%,-0.8%,-8.4%
Cc1ccc(C(=O)N(C)CCOc2ccccc2)cc1S(=O)(=O)N1CCCCC1,-0.9%,-17.0%,2.0%,-2.0%,20.6µM*
Cc1nc(N2CCN(C(=O)c3ccco3)CC2)c2oc3ccccc3c2n1,0.2%,-12.8%,-6.8%,3.2%,20.6µM*
COc1ccc(C2C=C(c3ccc(Br)cc3)Nc3nnnn32)c(OC)c1 (centres undefined),4.8%,-5.2%,·,·,14.6µM*
COc1ccc(C(=O)Nc2ccc(NC(=O)c3cccs3)cc2)cc1Cl,-0.4%,-0.6%,-1.9%,6.4%,-12.2%
O=C(Nc1cccc([N+](=O)[O-])c1)c1[nH]ncc1Cl,5.01µM*,11.8%,14.8%,-0.7%,?
SMILES,Nrf2 ARE act,A549 viability,Rango dissoc inh,Rango complex inh,Nrf2 block
CCC(CC)c1nnc(NC(=O)c2cccc(S(=O)(=O)N3CCc4ccccc43)c2)s1,0.5%,-2.7%,-1.9%,1.1%,20.6µM*
COc1ccc(-c2nnc(NC(=O)c3ccc(S(=O)(=O)N4CCCc5ccccc54)cc3)o2)cc1,0.1%,?,15.7%,0.4%,14.1µM*
CC(C)c1ccc(OCC(=O)Nc2ccc(S(=O)(=O)Nc3ncccn3)cc2)cc1,0.1%,-6.0%,·,·,10.9%
CCCCn1cc(S(=O)(=O)c2ccc(C)c(C)c2)c(=O)c2cc(F)c(N(CC)CC)cc21,-0.6%,-25.7%,·,·,25.9µM*
Cc1cc(C)n(CC(=O)NC2CCCc3c2cnn3-c2ccc(C)c(C)c2)n1 (centres undefined),0.2%,-0.1%,7.6%,2.6%,?
CC(=NNC(=S)Nc1ccc(C)cc1)c1ccccn1,1.6%,11.6µM*,0.9%,4.5%,?
Cc1cc(-c2ccccc2)nc(N/N=C/c2ccccc2)n1,0.0%,1.6%,3.6%,0.7%,?
COc1c(Br)cc(Br)cc1/C=N/NC(=O)c1ccncc1,1.5%,-1.9%,-3.1%,-3.3%,-5.6%
CCCCOCCCNC(=O)C[C@@H]1C[C@@]2(C(=O)OCC)CCCC=C2N(Cc2ccc3c(c2)OCO3)C1=O,2.9%,·,·,·,·
NS(=O)(=O)c1ccc(CCNC(=O)CN2CCC(Cc3ccccc3)CC2)cc1,2.0%,-9.7%,0.0%,0.9%,20.6µM*
Cc1ccc(NS(=O)(=O)c2ccc3c(c2)N(C)CCO3)cc1C,·,-0.5%,·,·,?
Cc1cc2c(s1)c1cnn(Cc3c(Cl)cccc3Cl)c(=O)c1n2C,·,-7.1%,·,·,4.3%
Cn1nnnc1SCCNCc1ccccc1OCc1ccc(Cl)cc1Cl,-5.0%,-0.9%,·,·,11.6µM*
Cn1nnnc1Sc1ncnc2scc(-c3cccc(S(C)(=O)=O)c3)c12,-1.6%,?,4.4%,1.2%,8.2µM*
CN(c1ccc(C(=O)N2CCCCCC2)cc1)S(=O)(=O)c1ccc(Cl)cc1,-0.7%,-8.6%,0.3%,-1.3%,23.1µM*
COc1cc(SC)ccc1C(=O)Nc1ccccn1,12.6µM*,-9.7%,13.3%,2.0%,?
COc1ccc(C2(c3ccc(OC(C)=O)cc3OC(C)=O)CC(c3ccccc3)NC(=S)N2)cc1 (centres undefined),6.0%,?,3.0%,1.0%,20.6µM*
Cc1ccc(S(=O)(=O)Nc2ccc3c(c2)c(C(=O)OC(C)C)c(C)n3S(=O)(=O)c2ccc(C)cc2)cc1,-0.4%,1.0%,·,·,-19.7%
N#Cc1ccc(N2CCN(S(=O)(=O)c3ccc4c(c3)CC(=O)N4)CC2)cc1,·,14.5%,·,·,6.6%
O=[S+]([O-])(c1ccc2c(c1)OCCO2)N1CCN([S+](=O)([O-])c2c(O)cc(F)cc2F)CC1,·,-3.2%,·,·,-10.4%
Cc1cc(N2CCCCC2)nc2ccc(NC(=O)c3ccc(Br)o3)cc12,-0.1%,?,-15.1%,0.7%,20.6µM*
COC(=O)c1ccc2nc(-c3ccco3)c(Cc3cccc(Cl)c3)n2c1,5.62µM*,·,·,·,·
